Screening results from PubChem BioAssay.
PI5P4K alpha inh – qHTS for Inhibitors of phosphatidylinositol 5-phosphate 4-kinase (PI5P4K). hit rate 1.2% among 330,000. Phosphatidylinositol 5-phosphate 4-kinase type-2 alpha (Homo sapiens), P48426. AID 652105, 2013. PI5P4Kalpha enzyme, ADP-Glo luminescence, 60 min; stronger effect = lower value. max response, %; active = max response of -50% or lower; inconclusive = between -30% and -50%; inactive = -30% or higher; note: value at the top dose of about 77 µM; % is set by controls: 0 for no effect and ±100 for the full control effect
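Reactions run in 0.038 M HEPES pH 7.4, 0.28 mM EGTA, 0.1% CHAPS and 5% DMSO, with PI5P4Kalpha, substrate, compound and 5 microM ATP final, one hour at room temperature. Readout is ADP-Glo luminescence.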
Rango dissoc inh – qHTS Assay for Inhibitors of RanGTP induced Rango (Ran-regulated importin-beta cargo) - Importin beta complex dissociation | Snurportin-1 (Homo sapiens) + GTP-binding nuclear protein Ran (Homo sapiens) + Importin … | Biochemical FRET Rango-importin beta, RanGTP-induced dissociation | Potency, µM (highest dose often 46.1 µM), for the others: top-dose activity change, negative = inhibition | hit rate 0.071% among 340,000; calls by dose curve; note: potency is the fitted concentration of half-maximal effect; % of control where 0% means no effect; nearly all actives have a fitted effect of over 45% in size
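Rango (0.1 uM)–importin beta (0.25 uM) complex; RanGTP-RCC1 trigger; 45 min RT; CFP/YFP FRET read.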
PLK1 PBD block – qHTS for Inhibitors of PLK1-PDB (polo-like kinase 1 - polo-box domain): Primary Screen | hit rate 2.8% among 360,000 | Plk1 PBD binding of FITC phosphopeptide, fluorescence polarization | Potency, µM, without a hit: max response, negative = inhibition, usual class: inhibitors | Serine/threonine-protein kinase PLK1 (Homo sapiens), P53350; note: potency is the fitted concentration of half-maximal effect; series mostly up to about 57 µM; % is set by controls: 0 for no effect and ±100 for the full control effect; nearly all actives have a fitted effect of over 65% in size
Target sequence (P53350 whole entry, looked up, the tested form may be a part): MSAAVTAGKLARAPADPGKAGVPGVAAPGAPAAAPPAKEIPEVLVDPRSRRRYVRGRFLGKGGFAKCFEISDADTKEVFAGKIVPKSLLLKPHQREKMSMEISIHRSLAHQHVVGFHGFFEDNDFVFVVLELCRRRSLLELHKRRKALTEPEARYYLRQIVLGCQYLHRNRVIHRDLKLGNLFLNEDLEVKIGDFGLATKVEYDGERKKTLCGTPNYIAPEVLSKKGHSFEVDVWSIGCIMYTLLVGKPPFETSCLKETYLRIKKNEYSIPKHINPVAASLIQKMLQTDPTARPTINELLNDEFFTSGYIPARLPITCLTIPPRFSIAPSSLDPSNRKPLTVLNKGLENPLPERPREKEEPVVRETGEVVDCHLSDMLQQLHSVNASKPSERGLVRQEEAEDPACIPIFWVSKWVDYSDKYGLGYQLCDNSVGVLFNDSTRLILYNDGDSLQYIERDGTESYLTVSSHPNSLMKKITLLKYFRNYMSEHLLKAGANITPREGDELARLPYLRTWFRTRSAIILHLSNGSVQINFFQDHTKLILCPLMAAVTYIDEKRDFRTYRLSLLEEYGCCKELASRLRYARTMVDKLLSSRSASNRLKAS
KAT2A inh – qHTS Assay for Inhibitors of GCN5L2; Histone acetyltransferase KAT2A (Homo sapiens), Q92830; GCN5L2 HAT assay, ThioGlo1 CoA-SH fluorescence; Potency, µM (titrated, usually from 58.9 µM), inactives show at the top dose activity change, negative = inhibition, actives largely listed as inhibitors; hit rate 0.21% among 390,000; AID 504327, 2011; note: potency is the fitted concentration of half-maximal effect; % is set by controls: 0 for no effect and ±100 for the full control effect
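ThioGlo1-coupled HAT assay: 20nM GCN5L2, 70uM acetyl-CoA, 75uM H3(1-25) peptide, pH 7.5. Fluorescence read at 340/540nm at start and after 20 min at room temperature.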
VDR inhibitor – Inhibitors of the vitamin D receptor (VDR): qHTS | Vitamin D3 receptor (Homo sapiens), P11473 | VDR-SRC2-3 peptide fluorescence polarization, 2 h | Potency, µM, inactives show max response, negative = inhibition, usual class: inhibitors | hit rate 0.93% among 400,000; note: potency is the fitted concentration of half-maximal effect; % is set by controls: 0 for no effect and ±100 for the full control effect
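The screen uses fluorescence polarization to detect compounds that interfere with recruitment of the SRC2-3 coactivator peptide to VDR; plates are read after 2 h at room temperature.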
Rango complex inh – qHTS Assay for Inhibitors of Rango (Ran-regulated importin-beta cargo) - Importin beta complex formation | AID 540263, 2011 | Rango CFP/YFP FRET sensor + importin beta, 45 min | Importin subunit beta-1 (Homo sapiens), Q14974 | Potency, µM (titrated, usually from 92.2 µM), without a hit: at the highest dose inhibition of complex formation | hit rate 0.031% among 340,000; calls by dose curve;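 note: potency is the fitted concentration of half-maximal effect; 0% = DMSO wells and 100% = buffer wells lacking importin beta; nearly all actives have a fitted effect of over 15% in size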
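FRET biosensor Rango (snurportin 1 IBB between N-terminal EYFP and C-terminal Cerulean), 50 nM in PBS/1 mM DTT/0.02% Tween-20/0.1% BSA, preincubated 5 min RT with compound; 0.125 microM importin beta added, 45 min RT, CFP/YFP FRET ratio read.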
The depositor's hits bear a star; ? = inconclusive; nt = not tested or not shown. Only some compounds are listed: those with a hit (about 3.6% of all), similar ones and a draw of the others. Unless noted, calls come from the whole dose curve; as a rule, active = well fitted curve in the direction sought with a large enough effect; inconclusive = small, poorly fitted or top-dose-only effect, or another doubt; inactive = no such curve, though single readings can be large; an effect the other way counts as inactive or inconclusive.

SMILES | PI5P4K alpha inh | Rango dissoc inh | PLK1 PBD block | KAT2A inh | VDR inhibitor | Rango complex inh
N#CCc1ccc(Oc2ncccn2)cc1 | ? | -6% | 17µM* | -5% | ? | 1%
COc1ccc(C(=O)/C=C/c2ccc3c(c2)OCCO3)cc1 | -1 | -9% | 4% | -8% | -27% | -3%
C=CC(C1=CC(=O)C(OC)=C(OC)C1=O)c1ccccc1 (stereo not drawn) | nt | nt | nt | -25% | 1µM* | nt
COc1ccc2cnoc(=O)c2c1OC | nt | nt | nt | nt | -1% | nt
O=S(=O)(O)c1cc(O)c2c(N=Nc3ccc(Nc4ccccc4)c4c(S(=O)(=O)O)cccc34)cc(S(=O)(=O)O)cc2c1 | nt | nt | nt | 13µM* | 40µM* | nt
COCCNC(=O)C1Cc2cc(S(=O)(=O)N3CCCC3)ccc2N1C(C)=O (stereo not drawn) | -6 | 6% | -14% | ? | -9% | -1%
O=C(Nc1ccccc1C(F)(F)F)NC1(C(=O)N2CCOCC2)CCCCC1 | -88* | ? | 6.7µM* | nt | ? | ?
CC1CCc2c(sc(N)c2C(N)=O)C1 (stereo not drawn) | nt | -13% | 27µM* | 1% | ? | -2%
CCc1ccc(CNc2ccc3c(c2)ncn3C(C)(C)C)cc1 | 3 | -2% | -7% | -1% | 12% | 5%
COc1ccc(OC)c(CCNC(=O)c2nc(-c3ccc(Cl)cc3)n3c2CCCCC3)c1 | nt | nt | nt | -9% | 13% | nt
CCOC(=O)c1nn(-c2ccc(OC)cc2)c(=O)c2c(N)scc12 | nt | 10% | ? | ? | 18µM* | -4%
Cc1cccc(NC(=O)c2nc(S(C)(=O)=O)ncc2Cl)c1 | nt | nt | nt | 1% | ? | nt
CSc1nc2sc3c(c2c(=O)n1Cc1ccccc1)CCC(C(C)(C)C)C3 (stereo not drawn) | nt | nt | nt | 15% | 2% | nt
NC(=O)n1c(O)c(C(=O)c2cccs2)c2cc(Cl)ccc21 | nt | nt | nt | -27% | 45µM* | nt
CC(=O)OCCNc1cc(Sc2nc3ccccc3[nH]2)c2nonc2c1[N+](=O)[O-] | 3 | -16% | 2.7µM* | 6% | 14µM* | -2%
Cc1cccc(-n2c(C)cc(/C=C3/C(=N)N4C(c5ccccc5)=CSC4=NC3=O)c2C)c1 | -8 | -21% | -1% | -3% | -3% | -4%
CN(C)c1ccc(/C=C(\C#N)c2nc(-c3ccc(Cl)c(Cl)c3)cs2)cc1 | nt | nt | nt | 1% | -8% | nt
Cc1ccc(C(=O)Oc2ccc(Br)cc2C(=S)N2CCOCC2)cc1 | 0 | 6% | ? | -7% | -24% | 3%
COc1ccc(C2Nc3ccccc3C(=O)N2c2cccc3ccccc23)cc1COc1c(C)cccc1C (stereo not drawn) | nt | nt | nt | nt | -1% | nt
Oc1ccc(/C=N/N=C/c2ccc(O)cc2)cc1 | -5 | 0% | 3% | -4% | -8% | -1%
S=C(c1nc2ccccc2[nH]1)N1CCOCC1 | -21 | 1% | 24µM* | -10% | ? | 2%
O=C(/N=C1\NC(=O)C(F)(C(F)(F)F)S1)NC1CCCCC1 (stereo not drawn) | -61* | 15% | 13µM* | -8% | 50µM* | 0%
OCCN1CCN(C(=S)c2ccc(Cl)c(Cl)c2)CC1 | nt | -8% | 4.7µM* | -15% | 22µM* | -2%
Cc1cccn2c(=O)c(/C=C(\C#N)c3nc4ccccc4s3)c(Oc3ccc(Br)cc3)nc12 | nt | nt | nt | -1% | 79µM* | nt
COc1ccc(C2(CNC(=O)C(=O)Nc3ccc(F)cc3)CCCC2)cc1OC | nt | nt | nt | -7% | -6% | nt
